Each structure is given as a SMILES string. ± gives the standard deviation.

This experiment deals with RAW-Dual (murine macrophage reporter line). Put plainly: IRF reporter (Lucia luciferase) activity fold change vs agonist alone; higher = enhanced IRF activity. The note with it: modulator concentration 10 µM; agonist: LPS 0.1 ug/mL. In outline: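 In 384-well plates holding 50 000 RAW-Dual murine macrophage reporter cells per well, compound at 10 μM final was pre-incubated for 1 hour at 37 °C, after which a PRR agonist was added overnight. Supernatant SEAP read with QUANTI-Blue at 620 nm absorbance reported NF-κB, and Lucia luciferase read with QUANTI-Luc luminescence reported IRF. Fold change values come from dividing each reporter signal by the mean of agonist-only control wells on the same plate, averaged over replicate plates with propagated errors.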
Regarding `COC12CC(COC(=O)c3cncc(Br)c3)CN(C)C1Cc1cn(C)c3cccc2c13` (stereo not drawn), the IRF reporter amounted to 1.16 ± 0.11.
Next, `CCOC(=O)c1ccccc1-c1ccc(C=C2C(=O)NC(=O)N(c3ccccc3C)C2=O)o1`: 0.631 ± 0.096; `c1cc2c(cc1C1OCC3C(c4ccc5c(c4)OCO5)OCC13)OCO2` (stereo not drawn): 1.22 ± 0.17.
Next, `CCN(CC)CCNC(=O)C(O)(c1ccccc1)c1ccccc1`: 0.991 ± 0.17; `COc1cc2c(cc1OC)C1CC(=O)C(CC(C)C)CN1CC2` (stereo not drawn): 0.933 ± 0.047.
Regarding `O=C1CCC(=O)N1C1CC2CCC(C1)N2C(=O)Cc1cccc2ccccc12` (stereo not drawn), the IRF reporter was determined as 1.25 ± 0.076.
Next, `CCOc1cc(C=C2C(=O)NC(=O)NC2=O)ccc1OCc1c(Cl)cccc1Cl`: 1.35 ± 0.11.
Take `CCC1(O)C(=O)OCc2c1cc1n(c2=O)Cc2cc3ccccc3nc2-1` (stereo not drawn): the IRF reporter was 1.24 ± 0.2.
The result for `CCC1(c2cccc(O)c2)CCCCN(C)C1.Cl` (stereo not drawn) reads 0.963 ± 0.043; that for `CC(C)c1ccc2c(c1O)CCC1C3=C(CCC21C)C(=O)OC3` (stereo not drawn), 1.11 ± 0.19.
Turning to `COc1cc(OC)c(OC)cc1C=O`, the IRF reporter was 1.02 ± 0.11.
Next, `COc1ccc(CCNCc2ccc3ccccc3c2)cc1OC`: 1.17 ± 0.12; `COC(=O)COc1ccc(C=C2C(=O)NC(=S)N(c3cccc(Cl)c3Cl)C2=O)cc1OC`: 1.35 ± 0.12; `CC(C)N(CCC(C(N)=O)(c1ccccc1)c1ccccn1)C(C)C` (stereo not drawn): 0.94 ± 0.2.
Turning to `COc1ccc(CNCCc2c[nH]c3ccccc23)c(OC)c1C`, the IRF reporter was determined as 3.32 ± 0.42.
Turning to `CCOC(=O)Nc1ccc(NCc2ccc(F)cc2)cc1N`, the IRF reporter worked out at 1.2 ± 0.33.
The result for `O=Cc1cn(Cc2cccc3ccccc23)c2ccccc12` reads 1.25 ± 0.28; that for `C1CCc2nnnn2CC1` [Prestw-162], 1.11 ± 0.17; that for `O=C(O)COc1cc(Cl)c(Cl)cc1Cl`, 1.37 ± 0.18.
Next, `NC(=O)Cn1c(Cc2ccccc2Cl)nc2ccccc21`: 1.06 ± 0.093; `CC(=O)CC(c1ccccc1)c1c(OC(C)=O)c2ccccc2oc1=O` (stereo not drawn): 1.3 ± 0.1; `CCC1(C)CC(=O)NC(=O)C1`: 1.02 ± 0.11.
Next, `CN1C(=O)NC(=O)C(=Cc2ccc([N+](=O)[O-])s2)C1=O`: 0.925 ± 0.12.
On to `CC(C(O)c1ccccc1)N(C)C` (stereo not drawn), for which the IRF reporter amounted to 1.26 ± 0.12.
Next, `Cc1c(NC=C2C(=O)NC(=O)NC2=O)c(=O)n(-c2ccccc2)n1C`: 1.45 ± 0.2.
The result for `CCC1(c2c[nH]cn2)Cc2ccccc2C1.Cl` reads 1.25 ± 0.11; that for `CC(=O)OC1CN2CCC1CC2.Cl` (stereo not drawn), 0.869 ± 0.15; that for `COc1ccc(CN2CCNCC2)c(OC)c1OC.Cl.Cl`, 1.29 ± 0.28.
`CCOc1cc(C=C2N=C(c3cccc(C)c3)OC2=O)ccc1OC(=O)Cc1ccccc1`: the IRF reporter was found to be 1.19 ± 0.1.
In the case of `CCCCCn1c(=O)c(C(=O)NCc2cccnc2)c(O)c2ccccc21`, the IRF reporter amounted to 1.31 ± 0.087.
Next, `CN1CC(CNC(=O)OCc2ccccc2)CC2c3cccc4c3c(cn4C)CC21` (stereo not drawn): 1.43 ± 0.14; `CCNc1nc(Cl)nc(NC(C)C)n1`: 1.33 ± 0.21.
For `ClC(Cl)=C(c1ccc(Cl)cc1)c1ccc(Cl)cc1`, the IRF reporter turned out to be 1.12 ± 0.12.
On to `CC(=O)Oc1ccc(C=Cc2cc(OC(C)=O)cc(OC(C)=O)c2)cc1`, for which the IRF reporter was 0.953 ± 0.088.
The result for `COc1ccc2c(c1O)-c1c(OC)c(OC)cc3c1C(C2)N(C)CC3` (stereo not drawn) reads 1.29 ± 0.14.
The result for `Cc1cccc(-n2c(C)nc3ccccc3c2=O)n1` reads 1.02 ± 0.054.
Take `O=C1NC(=O)C(=Cc2cccn2-c2ccc(Br)cc2)C(=O)N1`: the IRF reporter is 0.91 ± 0.14.
Next, `COc1cc(CNCCc2c[nH]c3ccccc23)cc(OC)c1O`: 1.44 ± 0.11.
